These results are taken from PubChem BioAssay (NCI).

About 79,000 compounds went through this panel and 15% of them were active in at least one assay; those are over-represented in the sample as a whole. A number with no mark means an inactive call. The source made the active and inactive calls. Cut-off read from the data, not from the text of the source: active = growth inhibition above about 70%; inactive = the rest.

The assay can be described thus: NCI Yeast Anticancer Drug Screen. Data for the rad18 strain (AID 177). The note with it: S. cerevisiae rad18 mutant growth inhibition, stronger effect = higher value. As to the method:
Growth inhibition of yeast strains with defined genetic alterations is measured as a screen for potential anti-cancer activity. Selected strains with alterations in DNA damage repair or cell cycle control were exposed to compounds and growth inhibition was measured relative to vehicle treated controls. The strain used in this assay is rad18

Turning to `NC(N)=NS(=O)(=O)c1ccc(Nc2c3ccccc3nc3c(C(=O)NC(CO)(CO)CO)cccc23)cc1`, the growth inhibition is, setting by setting: (at 1.2 µM) -3%; (at 3.7 µM) 0%; (at 11.0 µM) -1%; (at 33.0 µM) 2%; (at 100.0 µM) 9%.

For the compound `COc1ccc(N=c2cc(-c3ccccc3)oc3ccccc23)cc1`, the growth inhibition by setting is: (at 1.2 µM) -2%; (at 3.7 µM) 0%; (at 11.0 µM) -1%; (at 33.0 µM) -6%; (at 100.0 µM) -8%.

Regarding `CCCCCc1c(CCCC)c(=O)[nH]c2cc(CNCC(OC)OC)ccc12`, the growth inhibition (at 1.2 µM) is 10%; the growth inhibition (at 3.7 µM) was 19%; the growth inhibition (at 11.0 µM) was 14%; the growth inhibition (at 33.0 µM) was 98% (active); the growth inhibition (at 100.0 µM) was 94% (active).

For `CCC(=O)Nc1ccc(N=NN(C)C)cc1`, the growth inhibition by setting is: (at 1.2 µM) -8%; (at 3.7 µM) -10%; (at 11.0 µM) -9%; (at 33.0 µM) 69%; (at 100.0 µM) 99% (active).

Consider `CCC(=O)C1=C(O)c2cc(OC)ccc2CC1C(=O)OC` (stereo not given), for which the growth inhibition is, setting by setting: (at 1.2 µM) -1%; (at 3.7 µM) -3%; (at 11.0 µM) 2%; (at 33.0 µM) 8%; (at 100.0 µM) 21%.

With `OC(c1ccccc1)(c1ccccc1)c1nccc2ccccc12`, the growth inhibition (at 1.2 µM) is 0%; the growth inhibition (at 3.7 µM) was 14%; the growth inhibition (at 11.0 µM) is 27%; the growth inhibition (at 33.0 µM) was 55%; the growth inhibition (at 100.0 µM) is 63%.

For `CCCN=Cc1cc(Cc2ccc(O)c(C=NCCC)c2)ccc1O`, the growth inhibition is 45% (at 1.2 µM); 95% (active) (at 3.7 µM); 98% (active) (at 11.0 µM); 99% (active) (at 33.0 µM); 99% (active) (at 100.0 µM).

For the compound `CO[C@@]1([C@@H](Cl)c2ccccc2)C(=O)N(C)/C(=C\c2ccccc2)C(=O)N1C`, the growth inhibition was 0% (at 1.2 µM); 0% (at 3.7 µM); -1% (at 11.0 µM); 4% (at 33.0 µM); 9% (at 100.0 µM).
